# Bioassay records from PubChem BioAssay.
# In the library only some 19% were active in any assay of this set; here they are far more common.
# CHX counter: counter-screen for Shiga toxin inhibitors: cycloheximide protein synthesis inhibition; max response, %; cell reporter, cycloheximide protein synthesis inhibition counterscreen; 300,000 compounds, 12% hits; in the data active = max response mostly above about 13%, no sharp cut-off; inactive = mostly below about 14%; also: read at 38.3 µM for the half of the compounds with a filed dose; 0% is about no effect
# LASV entry inh: Lassa virus entry inhibition; Lassa virus pseudotype entry inhibition, cell reporter; Potency, µM (highest dose often 37.9 µM), without a hit: top-dose activity change, negative = inhibition, hits mostly inhibitors; 300,000 compounds, 1.2% hits; calls by dose curve; tested in HEK293 cells; also: potency is read from the fitted curve at half-maximal effect; % is scaled to controls: 0 for no effect and ±100 for the full control effect; nearly all actives have a fitted effect of over 50% in size
# Pf growth 96h: inhibits malaria parasite growth, 96 h; AID 504834; Potency, µM (titrated, usually from 28.7 µM), for inactives: at the top dose activity change, negative = inhibition, actives largely listed as inhibitors; 320,000 compounds, 6.9% hits; P. falciparum luciferase reporter growth, 96 h; also: potency is read from the fitted curve at half-maximal effect; % is scaled to controls: 0 for no effect and ±100 for the full control effect
#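 Compounds incubated with erythrocytes infected by luciferase-expressing P. falciparum (2% hematocrit, 0.05% parasitemia final) for 96 hours, 37 C in 5% CO2. Growth inhibition scored as decreased luciferase luminescence.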
# Shiga toxin inh: inhibitors of Shiga toxin in Vero cells; Vero cells, Shiga toxin protein synthesis inhibition reporter; inhibition, % at 38.7 µM; 290,000 compounds, 9.2% hits; AID 2315; in the data active = inhibition mostly above about 28%, no sharp cut-off; inactive = mostly below about 43%; also: 0% is about no effect
# Pf growth 48h: P. falciparum growth inhibition at 48 hours (one generation); Potency, µM (doses to about 28.7 µM), for inactives: top-dose activity change, negative = inhibition, most hits filed as inhibitors; 310,000 compounds, 5.9% hits; P. falciparum luciferase growth in erythrocytes, 48 h; AID 504832; also: potency is read from the fitted curve at half-maximal effect; % is scaled to controls: 0 for no effect and ±100 for the full control effect
#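 Parasite viability was followed by luminescence of a genomically integrated firefly luciferase. Cultures held 0.1% parasitemia at 2% hematocrit (final), incubated under 5% CO2 at 37 C.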
# Marburg entry inh: inhibitors of Marburg virus binding or cell entry. Marburg virus pseudotyped entry inhibition, cell reporter. 300,000 compounds, 1.8% hits. Potency, µM (highest dose often 37.8 µM), for inactives: top-dose activity change, negative = inhibition, actives largely listed as inhibitors. AID 540276; calls by dose curve; tested in HEK293 cells; also: potency is read from the fitted curve at half-maximal effect; % is scaled to controls: 0 for no effect and ±100 for the full control effect
# Active calls of the source: *; ? = inconclusive; nt = not tested or not shown; [ ] = another dose, or the depositor's remark. Unless noted, calls follow the shape of the dose curve; as a rule, active = well fitted inhibition curve with a large enough effect; inconclusive = small, poorly fitted or top-dose-only effect, or another doubt; inactive = no such curve, though single readings can be large or run the other way.
SMILES,CHX counter,LASV entry inh,Pf growth 96h,Shiga toxin inh,Pf growth 48h,Marburg entry inh
Cc1ccc(S(=O)(=O)NCc2nc3ccccc3[nH]2)cc1,5,nt,48%,3,nt,nt
COC(=O)C1=C(c2cccc(OCc3ccccc3)c2)C[C@@H]2CC[C@H]1N2C(=O)NCCc1ccc(F)cc1,nt,nt,?,nt,7.4µM*,nt
CCCCOC(=O)c1ccc(NC(=O)CSc2nncn2C)cc1,25*,10%,-14%,41,27%,18%
Cc1c(NC(=O)C(C)Oc2ccc(Br)cc2Cl)c(=O)n(-c2ccccc2)n1C (stereo unspecified),nt,3%[46.1 µM],3%,nt,1%,-20%
CN1CCN(c2ccc([N+](=O)[O-])c(Sc3ccccn3)c2)CC1,-2,5%,0.29µM*,14,?,15%
CC(=O)c1ccc2c(c1)C1C(Cl)C(Sc3ccccc3[N+](=O)[O-])CC1C(c1ccccc1)N2 (stereo unspecified),-2,-18%,?,-3,?,-17%
O=C(CCc1ccc(S(=O)(=O)NCc2ccccc2)cc1)N1CCN(Cc2ccc3c(c2)OCO3)CC1,-6,-17%,?,70,?,-15%
CCCCc1cc(=O)oc2cc(C)cc(OC(C)C(=O)NCc3cccnc3)c12 (stereo unspecified),10,-21%[46.1 µM],17µM*,-5,?,-17%[46.1 µM]
Cc1ccccc1NC(=S)NC(=O)/C=C/c1ccco1,17,20%,57%,13,7%,0%
CC1=Nc2cc(C(=O)N3CCCCC3)ccc2Sc2ccc(C)cc21,18,14%[46.1 µM],32%,-3,9.3µM*,-7%[46.1 µM]
Cc1ccc(OCCC(=O)OCc2csc(CC(=O)Nc3ccccc3C)n2)cc1,-1,-2%,-21%,-3,-24%,2%
CCOc1ccc(Nc2n[nH]c(=S)s2)cc1,12,?,2.9µM*,43,?,-23%
O=[N+]([O-])c1ccc(C(=S)N2CCCC2)cc1,7,-10%[46.1 µM],-5%,14,11%,-13%[46.1 µM]
Cc1ccccc1C(=O)N/N=C/c1ccc([N+](=O)[O-])s1,-10,-24%,2.1µM*,-16,nt,4.1µM*
COc1ccccc1CN1CCCC(C(=O)c2ccccc2SC)C1 (stereo unspecified),-2,?,?,-16,?,10µM*
Cc1ccc(NC(=O)COC(=O)/C=C/c2ccccc2)cc1S(=O)(=O)N1CCOCC1,-4,20%[46.1 µM],23%,-14,1%,?
O=C1Nc2cc(C(=O)N3CCOCC3)ccc2SC1N1CCOCC1 (stereo unspecified),5,7%,?,-5,17%,6%
O=C(CSc1nnc(-c2ccncc2)n1CC1CCCO1)Nc1ccccc1Cl (stereo unspecified),9,?,136%,1,26%,-5%[46.1 µM]
COc1ccc(N2CC(C(=O)Nc3cc(C(F)(F)F)ccc3N3CCCC3)CC2=O)c(OC)c1 (stereo unspecified),nt,?,4%,nt,?,?
Cc1ccccc1N1C(=O)c2ccccc2C1O (stereo unspecified),11,nt,?,34,1%[0.00184 µM],nt
Cc1noc(C(=O)Nc2ccc(Cl)cc2)c1Cl,-3,nt,68%,-3,22%,nt
CN1CCN(CCC(=O)Nc2ccc(C3CCCC3)cc2)CC1,0,nt,-19%,8,-23%,nt
COc1cccc(CNC(=O)CN2CCCN(Cc3ccccc3)S2(=O)=O)c1,nt,-26%[46.1 µM],nt,nt,nt,-1%[46.1 µM]
Cc1cc(Br)ccc1NC(=O)c1ccc(-n2cncn2)c([N+](=O)[O-])c1,nt,-8%[46.1 µM],-9%,nt,?,-11%
O=C(CCNS(=O)(=O)c1ccc2[nH]c(=O)oc2c1)NCc1ccc(F)cc1,-2,3%[46.1 µM],20%,1,15%,2%[46.1 µM]
C#CCOCCOCCOCCNc1nc(N2CCN(C(=O)[C@H]([C@@H](C)CC)n3cc([C@@H](N)Cc4ccc(O)cc4)nn3)CC2)nc(N2CCN(C(=O)[C@H]([C@@H](C)CC)n3cc([C@@H](N)Cc4ccc(O)cc4)nn3)CC2)n1,-4,nt,1.9µM*,-7,1.9µM*,nt
[N-]=[N+]=Nc1ccc(C(=O)CSC[C@H](NC(=O)CC[C@H](N)C(=O)O)C(=O)NCC(=O)O)cc1,nt,?,nt,nt,nt,5µM*
O=c1c2ccccc2nc(/C=C/c2ccc3c(c2)OCO3)n1CCCO,24*,?,31%,47,13%,?
Cc1cc(C)n(-c2ccc(N3CCOCC3)nn2)n1,33*,?,39%,57*,72%,12%
